FBPA Giardia inh: blocks Giardia fructose-bisphosphate aldolase activity; A8B2U2; purified Giardia FBPA; Potency, µM (top dose mostly 59.6 µM), for inactives: at the highest dose activity, negative = inhibition, most hits filed as inhibitors; actives 0.71% (n = 290,000); further: potency means the concentration at half of the fitted maximal effect; nearly all actives have a fitted effect of over 55% in size
Target sequence (A8B2U2 whole entry, looked up): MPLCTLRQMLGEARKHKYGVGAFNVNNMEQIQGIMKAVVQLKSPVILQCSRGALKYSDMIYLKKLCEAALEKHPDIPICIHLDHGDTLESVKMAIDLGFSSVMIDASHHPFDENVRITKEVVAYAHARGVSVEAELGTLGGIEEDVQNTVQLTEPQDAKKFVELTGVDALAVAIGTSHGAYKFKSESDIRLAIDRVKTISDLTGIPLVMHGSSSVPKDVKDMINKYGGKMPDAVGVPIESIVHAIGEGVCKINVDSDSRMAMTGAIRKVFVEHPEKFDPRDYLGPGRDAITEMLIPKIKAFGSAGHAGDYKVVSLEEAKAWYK
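40 nM FBPA preincubated 10 min at RT with compound (up to 57.5 uM final), then substrate plus GAPDH/TPI/NAD/arsenate coupling and diaphorase/resazurin added. Fluorescence read after 20 min at RT, 525/598 nm.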
FMDV antiviral: antivirals against foot and mouth disease virus | FMDV antiviral cell-based qHTS | Potency, µM (top dose mostly 57.9 µM), without a hit: at the top dose activity change, negative = inhibition, hits mostly inhibitors | actives 1.2% (n = 410,000); calls by dose curve; tested in HEK293T cells; further: read-out not given here; potency means the concentration at half of the fitted maximal effect; nearly all actives have a fitted effect of over 45% in size
HCMV inh: blocks human cytomegalovirus replication; actives 4.5% (n = 410,000); AID 1259415; HFF cells, HCMV-luciferase reporter, 72 h; stronger effect = lower value; activity change, negative = inhibition, % at 57.5 µM; in the data active means activity change below about -60%; inconclusive means no clear call, values can overlap the other calls; inactive means above about -39%
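Human foreskin fibroblasts infected with luciferase-reporter HCMV at MOI 1 PFU/cell, compounds at two doses. Luciferase measured 72 h post infection; normalized to buffer-only basal and Salinomycin (10uM) controls.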
Vaccinia mCherry: vaccinia inhibition (mCherry reporter) | Potency, µM (series often up to 36.5 µM), for inactives: top-dose activity change, negative = inhibition, usual class: inhibitors | actives 0.63% (n = 310,000) | AID 720579 | Vaccinia virus mCherry reporter infection, fluorescence; calls by dose curve; tested in A549 cells; further: potency means the concentration at half of the fitted maximal effect; nearly all actives have a fitted effect of over 35% in size
HCV inhibitor: blocks hepatitis C virus; Huh7.5.1 HCVcc-Cre infection, luciferase reporter, 44 h; Potency, µM (doses to about 41.8 µM), for the others: at the top dose activity change, negative = inhibition, most hits filed as inhibitors; actives 3.4% (n = 340,000); AID 651820; further: potency means the concentration at half of the fitted maximal effect
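Compounds are dispensed onto cells plated 4 h earlier at 1,000 per well, with HCVcc-Cre virus (about 0.5 moi) added next. Following 44 h of culture, luminescent signal is measured for 15 sec after 15 min with substrate at room temperature.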
VACV Venus inh: vaccinia inhibition (Venus reporter); Vaccinia virus Venus reporter expression, fluorescence; Potency, µM (top dose mostly 36.5 µM), without a hit: at the highest dose activity change, negative = inhibition, most hits filed as inhibitors; actives 0.46% (n = 330,000); calls by dose curve; tested in A549 cells; further: potency means the concentration at half of the fitted maximal effect; nearly all actives have a fitted effect of over 30% in size
Numbers without * were called inactive. Sampled rows, rich in hits. Any-hit rate of the full collection: about 7.5%. Unless noted, the call rests on the fitted dose curve; in most records, active means well fitted curve in the direction sought with a large enough effect; inconclusive means small, poorly fitted or top-dose-only effect, or another doubt; inactive means no such curve, though single readings can be large; an effect the other way counts as inactive or inconclusive. On the % scale 0 is the no-effect control and ±100 the full control effect.

How did O=C(/C=C/c1ccc(-c2cccc([N+](=O)[O-])c2)o1)N1CCOCC1 do in these assays?
FBPA Giardia inh: 0%; FMDV antiviral: 63%; HCMV inh: -61*; Vaccinia mCherry: -10%; HCV inhibitor: inconclusive; VACV Venus inh: 0%

Results for Oc1cc(-c2nc3ccccc3s2)cc2c1OCCN(Cc1cn[nH]c1-c1ccc(Cl)cc1)C2 ?
FMDV antiviral: 10%; Vaccinia mCherry: -22%; VACV Venus inh: -10%

How did CCOc1ccccc1CNc1ccc(O)cc1 do in these assays?
FBPA Giardia inh: 11µM*; FMDV antiviral: 12%; HCMV inh: inconclusive; Vaccinia mCherry: inconclusive; HCV inhibitor: 10%; VACV Venus inh: 5%

What do the screens show for `Cc1cc(C)c2nc(N(CCCN(C)C)C(=O)c3ccc4c(c3)OCCO4)sc2c1`?
FMDV antiviral: -24%; HCMV inh: inconclusive; Vaccinia mCherry: -22%; HCV inhibitor: 11µM*; VACV Venus inh: -21%

Results for O=c1[nH]c2ccccc2n1CCCSCCCn1c(=O)[nH]c2ccccc21 ?
FBPA Giardia inh: -5%; FMDV antiviral: 20µM*; HCMV inh: -66*; HCV inhibitor: inconclusive

Results for O=C(NN=Cc1ccc2c(c1)OCO2)c1ccccc1 ?
FMDV antiviral: 1%; HCMV inh: 33; Vaccinia mCherry: inconclusive; HCV inhibitor: 5%; VACV Venus inh: -23%

What do the screens show for `COc1ccc(-n2c(C)cc(C3=NNC(=NC4CC4)SC3)c2C)cc1`?
FBPA Giardia inh: -25%; FMDV antiviral: -37%; HCMV inh: -71*; Vaccinia mCherry: -6%; HCV inhibitor: inconclusive; VACV Venus inh: -5%

How did COc1cc(/C=N/NC(=O)Nc2ccccc2)ccc1OC(C)=O do in these assays?
FBPA Giardia inh: -1%; FMDV antiviral: 30%; HCMV inh: 45; Vaccinia mCherry: -12%; HCV inhibitor: 10%; VACV Venus inh: 1%

How did CCN1c2ccccc2NC2C1C(C(C)=O)C(=O)N2c1ccc(Cl)cc1 (stereo not given) do in these assays?
FBPA Giardia inh: inconclusive; HCMV inh: 33; Vaccinia mCherry: -3%; HCV inhibitor: 10µM*; VACV Venus inh: 25%

How did COC(COC(N)=O)C1=C(N2CC2)C(=O)C(C)=C(N2CC2)C1=O (stereo not given) do in these assays?
FMDV antiviral: -1%; HCMV inh: -5; Vaccinia mCherry: inconclusive; HCV inhibitor: 0.56µM*; VACV Venus inh: 2.8µM*

Results for COc1ccc(CN(C)CC(=O)Nc2sc3c(c2C#N)CCC3)cc1OC ?
FBPA Giardia inh: -20%; FMDV antiviral: -6%; HCMV inh: 10; HCV inhibitor: 11µM*

How did COc1ccc(NC(=O)N(C)C[C@@H]2OCc3cn(nn3)CCCC(=O)N([C@H](C)CO)C[C@H]2C)cc1 do in these assays?
FMDV antiviral: -14%; HCMV inh: -28; Vaccinia mCherry: -2%; VACV Venus inh: -14%

Results for COc1cccc2cc(-c3nc4ccc(C)cc4[nH]3)c(=O)oc12 ?
FMDV antiviral: 45%; HCMV inh: 46; Vaccinia mCherry: -9%; VACV Venus inh: -1%

What do the screens show for `COc1ccc2cc(Br)ccc2c1CC(=O)NC1CC(C)(C)NC(C)(C)C1`?
FBPA Giardia inh: -1%; FMDV antiviral: 0%; HCMV inh: 48; HCV inhibitor: 11µM*
